# Bioassay records from PubChem.
# BAZ2B block: inhibitors of human BAZ2B bromodomain; Q9UIF8; AlphaScreen BAZ2B-H3K14Ac peptide displacement; Potency, µM (titrated, usually from 114 µM), for inactives: at the highest dose activity change, negative = inhibition, most hits filed as inhibitors; 360,000 compounds, 4.4% hits; note: % is set by controls: 0 for no effect and ±100 for the full control effect; nearly all actives have a fitted effect of over 60% in size
#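 Protein-peptide AlphaScreen: BAZ2B 50 nM, b-H3K14Ac 50 nM, 1x PBS pH 7.4 + 0.01% Tween-20. Preincubation 30 min RT; cpd 30 min RT (top 110 uM); beads 20 min RT, light-protected.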
# HP1b chromo inh: HP1-beta chromodomain-methylated histone interaction inhibition | P83916 | 390,000 compounds, 0.56% hits | Potency, µM (highest dose often 114 µM), without a hit: top-dose activity change, negative = inhibition, most hits filed as inhibitors | AID 540317 | AlphaScreen HP1-beta / biotin-H3K9me3 peptide binding; note: nearly all actives have a fitted effect of over 70% in size
#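 Compound inhibition of the preformed complex between 50 nM HP1-beta and 50 nM biotinylated H3K9me3 peptide was read by AlphaScreen. Buffer was PBS pH 7.4 with 0.01% Tween-20. Incubations ran 30 min at room temperature, with 10 ug/mL donor/acceptor beads.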
# JMJD2A Tudor: inhibitors of human JMJD2A Tudor domain. O75164. AlphaScreen JMJD2A-Tudor / H3K4me3 peptide binding. Potency, µM (series often up to 114 µM), for inactives: top-dose activity change, negative = inhibition, most hits filed as inhibitors. 390,000 compounds, 4.4% hits; note: % is set by controls: 0 for no effect and ±100 for the full control effect; nearly all actives have a fitted effect of over 50% in size
# GLS inh: inhibitors of human glutaminase (GLS) | O94925 | GLS enzymatic activity, qHTS titration | Potency, µM (highest dose often 45.5 µM), inactives show top-dose activity change, negative = inhibition, hits mostly inhibitors | 410,000 compounds, 0.21% hits | AID 624170; note: % is set by controls: 0 for no effect and ±100 for the full control effect
# Target sequence (O94925 whole entry, looked up): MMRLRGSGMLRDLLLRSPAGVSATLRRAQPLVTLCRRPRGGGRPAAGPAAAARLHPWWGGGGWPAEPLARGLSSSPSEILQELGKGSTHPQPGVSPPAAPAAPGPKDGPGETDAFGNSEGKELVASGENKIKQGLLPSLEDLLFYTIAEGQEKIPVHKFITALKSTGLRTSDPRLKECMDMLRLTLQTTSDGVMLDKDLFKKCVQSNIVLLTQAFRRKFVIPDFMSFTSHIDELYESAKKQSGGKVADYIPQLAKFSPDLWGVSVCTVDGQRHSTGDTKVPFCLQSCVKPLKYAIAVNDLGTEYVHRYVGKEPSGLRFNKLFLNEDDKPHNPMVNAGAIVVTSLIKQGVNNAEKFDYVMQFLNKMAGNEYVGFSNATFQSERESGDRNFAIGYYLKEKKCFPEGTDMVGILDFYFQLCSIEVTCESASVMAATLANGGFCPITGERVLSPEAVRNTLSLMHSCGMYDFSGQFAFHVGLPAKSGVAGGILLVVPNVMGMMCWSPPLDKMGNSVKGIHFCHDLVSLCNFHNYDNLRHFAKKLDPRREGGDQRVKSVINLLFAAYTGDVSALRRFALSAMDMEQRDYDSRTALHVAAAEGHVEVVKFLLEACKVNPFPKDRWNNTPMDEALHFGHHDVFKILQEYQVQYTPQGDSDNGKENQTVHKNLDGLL
#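 Human kidney-isoform GLS in 45 mM KH2PO4 pH 8.2, 0.02% Tween-20, with compound, started with 1mM L-Glutamine (added stock). Glutamate oxidase/HRP/Amplex red coupled fluorescence read at start and after 30 min at RT.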
# G9a inh: inhibitors of human histone lysine methyltransferase G9a; Q96KQ7; G9a H3K9 monomethylation, AlphaScreen, 2 h; Potency, µM (doses to about 102 µM), inactives show at the highest dose activity, negative = inhibition, hits mostly inhibitors; 350,000 compounds, 8.8% hits; AID 504332; note: % is set by controls: 0 for no effect and ±100 for the full control effect; nearly all actives have a fitted effect of over 75% in size
#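 Readings reflect AlphaScreen signal from monomethyl-H3K9 antibody detection. HMT at 20 nM; substrate b-H3K9 500 nM; cofactor SAM 20 uM; 2 h RT reaction; compounds tested as titrations in qHTS with 15 min preincubation.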
# * = called active by the depositor; ? = inconclusive; nt = no result shown; ! = not active in a repeat; [ ] = dose if it differs, or a comment. This is a sample that favours compounds with a hit; in the whole collection about 10% have one here. Calls come from the whole dose curve; as a rule, active = well fitted curve in the direction sought with a large enough effect; inconclusive = small, poorly fitted or top-dose-only effect, or another doubt; inactive = no such curve, though single readings can be large; an effect the other way counts as inactive or inconclusive. Potency is the fitted concentration of half-maximal effect.
SMILES,BAZ2B block,HP1b chromo inh,JMJD2A Tudor,GLS inh,G9a inh
CCOC(=O)c1[nH]c2ccc(Cl)cc2c1NC(=O)/C=C/c1ccc2c(c1)OCO2,-7.4%,34.6%,-8.9%,1.5%,50.7%[59 µM]
Cc1cc(C)c2c(N)c(C(=O)c3ccccc3)sc2n1,8.2%,82.0%,8.1%,7.4%,nt
Cc1ccc(C(=O)N/N=C/c2cc(Br)ccc2O)cn1,7.94µM*,12.3%,56.2µM*,14.2%,67.4%[0.501 µM]
O=[N+]([O-])c1cnc(N2CCCCC2)c([N+](=O)[O-])c1,?,?,-18.8%[57.1 µM],0.0%,10µM*
CCOC(=O)C1CCCN(C(=O)c2cccc(N3C(=O)c4ccccc4C3=O)c2)C1 (configuration not stated),-2.7%,32.2%,-15.2%,-3.8%,22.5%[12.7 µM]
CC(C)(C)OC(=O)C[C@@H]1C/C=C\C[C@@H](CC(=O)N[C@@H](CO)Cc2ccccc2)C(=O)NCCOC1=O,nt,31.1%,-6.2%,0.2%,nt
N=c1c2c(ncn1Cc1ccco1)Oc1c(ccc3ccccc13)C2c1ccccc1 (configuration not stated),50.1µM*,?,?,-8.0%,-1.3%[2.33 µM]
C[n+]1nc(Nc2ccccc2)sc1-c1ccc(C(=O)O)cc1,0.4%,nt,nt,nt,-4.8%[12.7 µM]
CN1CCc2c(sc3c2c(=O)n(-c2ccccc2)c2nnc(SCc4ccccc4)n32)C1,-20.3%,22.6%,89.1µM*,-13.8%,?
CCC(C)NCCCCOc1ccc(C)cc1[N+](=O)[O-] (configuration not stated),44.7µM*,?,3.55µM*,5.2%,28.4%[0.501 µM]
Cc1ccc(S(=O)(=O)NCc2ccccc2)cc1C(=O)N(C)Cc1ccccc1F,-19.9%,19.3%,-10.3%,6.6%,nt
Cc1cccc(CCN=c2c([N+](=O)[O-])nn(-c3ccccc3)n2O)c1,nt,?,50.1µM*,6.2%,?
Cc1nc2sc(C(N)=O)c(N)c2c(C)c1CC(=O)c1ccccc1,?,56.0%,-12.4%,-7.4%,14.1µM*
Oc1ccccc1C(=S)N1CCCCCC1,-7.7%,33.5%,-14.4%,24.5%,?
O=C(O)Cc1sc(N/N=C\c2ccncc2)nc1-c1ccccc1,-21.1%,17.2%,-7.4%[11.4 µM],6.4%,2µM*
COCCNc1oc(Cc2cccc3ccccc23)nc1C#N,?,-12.6%,-26.5%,-3.5%,79.4µM*
C=C1CCC[C@]2(C)C[C@H]3OC(=O)C(CN4CC(C)OC(C)C4)[C@H]3C[C@@H]12 (some centres not stated),-7.1%,45.6%,-6.7%,0.4%,-29.3%
O=C(/C=C/c1ccco1)OCC(=O)c1ccc(OC(F)F)cc1,-2.3%,24.6%,0.0%,-14.9%,?
CCOc1ccc(C(=O)N(CN2CCCC2=O)c2cccc(Cl)c2)cc1,-13.7%,36.5%,0.7%,4.1%,13.0%[12.7 µM]
COC(=O)c1ccccc1NC(=O)C1=CC(c2ccc(C)cc2)=NS(=O)(=O)N1C,?,-9.4%,?,1.0%,12.6µM*
Cc1ccccc1NC(=O)c1ccc2c(O)c(S(=O)(=O)c3ccccc3)c(=O)[nH]c2c1,?,42.1%,0.7%,15.1%,50.1µM*!
CNc1ncnc2c1cnn2-c1ccc(C)c(C)c1,4.9%,39.4%,-10.7%,-10.7%,-5.1%[59 µM]
Cc1cc(O)c(C(C)C)cc1N=Cc1ccc(N(C)C)cc1,nt,44.7µM*,50.1µM*,-4.4%,nt
O=C(Nc1nccs1)c1ccc2nccnc2c1,-2.1%,-22.2%,79.4µM*,-18.4%,-12.3%
CCN(CC(=O)Nc1c(C(=O)OC)[nH]c2ccc(Cl)cc12)c1ccc2c(c1)OCO2,39.8µM*,?,56.2µM*,28.8%,28.2µM*
SMILES,BAZ2B block,HP1b chromo inh,JMJD2A Tudor,GLS inh,G9a inh
CCCN1CCc2nc(N3CCN(CC)CC3)ncc2C1,-16.6%,13.5%,?,3.8%,?
COc1ccccc1C(=O)NNC(=O)C12CC3CC(CC(C3)C1)C2,-7.3%,23.7%,-13.1%,0.1%,?
CCc1ccc(CNC(=O)Cn2nc(C)c3c(C)n(-c4ccc(C)cc4)nc3c2=O)cc1,-3.7%,41.9%,-7.2%,0.1%,3.1%[59 µM]
COc1ccc2c(c1)CC/C(=C/c1cc(OC)c(OC)c(OC)c1)C2=O,-35.2%,28.8%,-19.6%,0.4%,-32.2%[59 µM]
O=C(c1cc2ccc3cccnc3c2[nH]1)N1CCN(c2cccc(C(F)(F)F)c2)CC1,-34.4%[57.1 µM],11.4%,-32.0%,1.7%,-28.1%[59 µM]
COc1ccccc1Nc1ccc(N)cc1,28.2µM*,?,50.1µM*,11.2µM*,12.6µM*
CN(C(=O)COC(=O)c1cccnc1Cl)C1CCCCC1,nt,22.9%,-2.1%,-7.2%,nt
O=C(NC1CCCCC1)N(Cc1nc2ccccc2c(=O)[nH]1)C1CCCCC1,?,18.5%,-4.7%,14.0%,28.2µM*
O=C(Nc1ccc(-c2nnc3n2CCCCC3)cc1)c1ccco1,6.7%,11.5%,-14.0%,-3.9%,13.7%[59 µM]
Cc1cc(C)n(-c2nc(Nc3ccccc3)nc(-n3nc(C)cc3C)n2)n1,79.4µM*,24.8%,?,-13.6%,?
Cn1c(=O)c(Nc2ccc(Cl)cc2)c2c3c(cccc31)C(=O)c1ccccc1-2,?,?,-27.8%[11.4 µM],-14.9%,22.4µM*
CCOC(=O)c1ccc2ncc(C(=O)OCC)c(Nc3ccc(N4CCOCC4)cc3)c2c1,14.1µM*,?,39.8µM*,2.5%,?
CCCc1cc2c(=O)c(-c3cscn3)c(C(=O)OCC)oc2cc1O,nt,-11.1%,-16.2%,5.9%,?
COc1ccc(C2CC(c3cccs3)=NN2C(=O)CCCC(=O)O)cc1OC (configuration not stated),nt,nt,nt,1.0%,nt
COc1cc(/C=C(/C#N)C(=O)Nc2ccccc2)ccc1OCc1ccc(C(=O)O)cc1,56.2µM*,-9.6%,56.2µM*,-3.5%,?
CC1(C)CC(=O)C=C(Nc2ccccc2N)C1,?,64.4%,10.8%[57.1 µM],-13.6%,?
CCCCN(C=O)c1c(CC)nc2c(OCc3ccc(Cl)cc3Cl)cccn12,nt,nt,nt,-1.2%,nt
Cn1c(-c2ccsc2)c(-c2cccs2)c2cc(-c3ccc4cc[nH]c4c3)ccc21,-30.3%,25.2%,?,0.7%,7.1%[0.501 µM]
O=C(COC(=O)C1CC1)Nc1ncc(Cl)cc1Cl,?,-15.4%,?,-11.5%,?
C#CCOCCOCCOCCNc1nc(N2CCN(C(=O)CCCCCCCCCCNC(=O)[C@H]([C@@H](C)CC)n3cc(CCCCN=C(N)N)nn3)CC2)nc(N2CCN(C(=O)CCCCCCCCCCNC(=O)[C@H](CCCCN)n3cc(C[C@@H](C)CC)nn3)CC2)n1,50.1µM*,nt,nt,nt,16.2%[2.33 µM]
COc1ccc2c(c1)c(=O)oc1c(C)c(OCc3ccc(C(=O)O)cc3)ccc12,50.1µM*,25.6%,50.1µM*,?,?
S=c1[nH]nc2ccc3ccccc3n12,nt,nt,nt,5.8%,nt
CC(=O)Nc1ncc(N=Nc2cccc(C(F)(F)F)c2)s1,-18.3%,21.5%,-5.6%,-0.4%,44.7µM*
CC(=O)n1nc(-c2ccccc2)nc1NCc1ccc(N(C)C)cc1,25.1µM*,?,35.5µM*,2.6%,-127.6%[59 µM]
Cc1cccc(OCC(O)CN2CC3(C)CC2CC(C)(C)C3)c1 (configuration not stated),?,-34.0%,17.8µM*,15.2%,28.2µM*
COc1ccc(CCNCC(=O)Nc2c(C)cc(C)cc2C)cc1OC,6.3%,86.6%,-8.6%,3.3%,nt
